Data reported in PubChem BioAssay (NCATS).
Values joined by “and” are separate entries in the source; they are usually repeats but may differ in a detail not shown here. Equal entries are not always repeated. Records with an inconclusive call do not appear. Active and inactive are the calls of the source. Unless noted, calls follow the shape of the dose curve; as a rule, active = well fitted curve in the direction sought with a large enough effect; inconclusive = small, poorly fitted or top-dose-only effect, or another doubt; inactive = no such curve, though single readings can be large; an effect the other way counts as inactive or inconclusive.

Assays:
[1] = biological target: Glucocorticoid receptor (Homo sapiens) (UniProt P04150); assay: GR-GFP Redistribution (AID 450;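 active = compounds whose dose series gives a full or clear partial fitted curve of increased nuclear translocation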; also: potency is read from the fitted curve at half-maximal effect); conditions: U2OS GR-GFP nuclear translocation, laser cytometry, 2 h
Sequence of Glucocorticoid receptor (Homo sapiens) (P04150 whole entry, looked up, the tested form may be a part): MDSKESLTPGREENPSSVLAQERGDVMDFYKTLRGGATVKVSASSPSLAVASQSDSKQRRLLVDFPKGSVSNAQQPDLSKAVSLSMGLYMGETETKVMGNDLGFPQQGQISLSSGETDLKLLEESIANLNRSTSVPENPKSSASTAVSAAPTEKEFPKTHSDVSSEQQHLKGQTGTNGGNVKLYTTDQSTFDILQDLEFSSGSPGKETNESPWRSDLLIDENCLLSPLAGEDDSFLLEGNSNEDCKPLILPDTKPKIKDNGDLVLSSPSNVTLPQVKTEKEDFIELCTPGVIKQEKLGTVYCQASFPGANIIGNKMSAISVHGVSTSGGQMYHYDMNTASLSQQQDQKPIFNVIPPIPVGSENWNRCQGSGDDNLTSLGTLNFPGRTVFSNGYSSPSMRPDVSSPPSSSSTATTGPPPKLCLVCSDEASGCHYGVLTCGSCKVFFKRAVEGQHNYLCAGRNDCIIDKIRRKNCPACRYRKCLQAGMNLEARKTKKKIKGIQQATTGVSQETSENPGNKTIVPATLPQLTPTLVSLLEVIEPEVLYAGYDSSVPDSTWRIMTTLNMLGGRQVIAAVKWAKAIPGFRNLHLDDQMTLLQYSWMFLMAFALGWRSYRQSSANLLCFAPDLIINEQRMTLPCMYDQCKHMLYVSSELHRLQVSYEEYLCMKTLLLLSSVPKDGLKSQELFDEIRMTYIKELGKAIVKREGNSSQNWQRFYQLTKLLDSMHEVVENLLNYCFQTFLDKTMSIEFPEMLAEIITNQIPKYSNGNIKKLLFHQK

[2] = biological target: Glucocorticoid receptor (Homo sapiens) (UniProt P04150); assay: GR-EFC Redistribution (AID 451; calls by dose curve; also: potency is read from the fitted curve at half-maximal effect); conditions: CHO-K1 GR-EFC translocation, beta-gal luminescence, 2 h
In short: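 CHO-K1 cells expressing nuclear EA and GR-ED fragments of b-gal; compounds titrated up to 46 uM final, 2 h at 37 C. GR nuclear translocation read as complemented b-gal luminescence after 1 h RT detection.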

[3] = qHTS Assay for Lipid Storage Modulators (AID 1519; calls by dose curve; as to activity change, negative = inhibition: % is scaled to controls: 0 for no effect and ±100 for the full control effect); conditions: Drosophila S3 cells, BODIPY lipid droplet/cell ratio, laser cytometry, cells loaded with oleic acid; for activity change, negative = inhibition: at 57.5 µM (top of the series)
In short: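 Cells seeded at 5,000 per well were treated with compounds over a concentration series and loaded with oleic acid (400 uM, as added). Lipid droplet fluorescence (488 nm excitation, 500-530 nm channel) was read by laser-scanning cytometry and normalized to 20 uM Triacsin C.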

[4] = biological target: Ubiquitin carboxyl-terminal hydrolase 1 (Homo sapiens) (UniProt O94782); assay: Inhibitors of USP1/UAF1: Pilot qHTS (AID 504865); conditions: purified USP1/UAF1, Ub-rhodamine cleavage fluorescence; series mostly up to 114 µM;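 also: rhodamine fluorescence freed from ubiquitin-rhodamine substrate followed over time; top concentration of the series differs between compounds; % is scaled to controls: 0 for no effect and ±100 for the full control effect; nearly all actives have a fitted effect of over 35% in size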
Sequence of Ubiquitin carboxyl-terminal hydrolase 1 (Homo sapiens) (O94782 whole entry, looked up): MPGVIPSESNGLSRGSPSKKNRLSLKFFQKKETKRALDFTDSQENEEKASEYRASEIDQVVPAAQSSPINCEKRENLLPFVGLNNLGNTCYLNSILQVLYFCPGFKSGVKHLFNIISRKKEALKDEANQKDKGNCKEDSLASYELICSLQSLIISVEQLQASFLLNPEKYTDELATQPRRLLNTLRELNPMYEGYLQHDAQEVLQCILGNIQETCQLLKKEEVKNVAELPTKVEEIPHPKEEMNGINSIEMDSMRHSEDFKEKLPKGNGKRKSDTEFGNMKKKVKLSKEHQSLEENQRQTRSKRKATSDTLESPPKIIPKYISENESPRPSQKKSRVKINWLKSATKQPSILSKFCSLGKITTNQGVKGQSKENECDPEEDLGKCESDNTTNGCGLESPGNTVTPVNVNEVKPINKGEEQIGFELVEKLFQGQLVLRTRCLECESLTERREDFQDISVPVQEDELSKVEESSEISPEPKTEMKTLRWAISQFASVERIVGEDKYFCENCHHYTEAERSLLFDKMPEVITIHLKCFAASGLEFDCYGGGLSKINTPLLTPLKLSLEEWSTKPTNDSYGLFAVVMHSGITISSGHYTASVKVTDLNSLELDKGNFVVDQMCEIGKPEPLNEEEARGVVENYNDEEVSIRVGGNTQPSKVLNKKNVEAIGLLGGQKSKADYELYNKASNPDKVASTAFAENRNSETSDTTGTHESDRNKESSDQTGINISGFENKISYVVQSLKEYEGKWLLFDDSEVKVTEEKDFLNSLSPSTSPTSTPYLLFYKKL
In short: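 1nM USP1/UAF1 + cpd, 15 min RT; start w/ Ub-Rho 150nM final; kinetic FL 480/540 nm, 6 reads q60 s. Buffer 50mM HEPES pH 7.8, 0.5mM EDTA, 1mM TCEP, 0.01% Tween-20, 0.1 mg/ml BSA.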

[5] = biological target: DNA dC->dU-editing enzyme APOBEC-3G (Homo sapiens) (UniProt Q9HC16); assay: qHTS for inhibitors of Vif-A3G interactions: Validation (AID 588379); conditions: Vif-A3G protein interaction assay; series mostly up to 46.1 µM; also: 0% is about no effect
Sequence of DNA dC->dU-editing enzyme APOBEC-3G (Homo sapiens) (Q9HC16 whole entry, looked up): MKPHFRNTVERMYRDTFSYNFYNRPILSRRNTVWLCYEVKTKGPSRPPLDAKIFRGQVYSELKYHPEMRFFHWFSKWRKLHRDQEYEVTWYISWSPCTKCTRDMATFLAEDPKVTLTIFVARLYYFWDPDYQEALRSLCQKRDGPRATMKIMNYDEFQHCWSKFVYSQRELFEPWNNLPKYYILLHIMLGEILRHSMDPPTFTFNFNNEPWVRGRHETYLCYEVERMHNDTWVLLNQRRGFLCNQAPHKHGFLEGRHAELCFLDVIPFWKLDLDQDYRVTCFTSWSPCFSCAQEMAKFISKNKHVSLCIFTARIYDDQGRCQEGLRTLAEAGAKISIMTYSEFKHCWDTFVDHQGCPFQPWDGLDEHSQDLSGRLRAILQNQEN
In short: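 HeLa cells stably expressing Vif and A3G-eYFP, 700 cells/well, incubated overnight at 37 deg C, then exposed to compound overnight at 37 deg C. Inhibition of Vif-mediated degradation read as increased yellow fluorescence (Ex 488/Em 500-530) by laser-scanning cytometry.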

[6] = test system: Zika virus NS2B-NS3 protease; assay: Primary screen GU AMC qHTS for Zika virus inhibitors (AID 1347154); conditions: Zika NS2B-NS3 unlinked protease, AMC fluorogenic substrate; series mostly up to 54.1 µM;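 also: 0% = no-inhibitor control and -100% = no-enzyme control; nearly all actives have a fitted effect of over 70% in size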
In short: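 Unlinked Zika NS2B hydrophilic domain–NS3 protease complex at 25 nM in 10 mM Tris-HCl pH 8.0, 0.01% Tween 20, with an AMC peptide substrate. Fluorescence change (340/450 nm) over 15 min at room temperature, normalized to controls, fitted to 4-parameter Hill.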

[7] = Primary qHTS for small molecule stabilizers of the endoplasmic reticulum resident proteome: Secreted ER Calcium Modulated Protein (SERCaMP) assay (AID 1508630); conditions: SH-SY5Y GLuc-SERCaMP (Gaussia luciferase released on ER calcium loss) secretion, thapsigargin, luminescence; series mostly up to 38.4 µM; also: % is scaled to controls: 0 for no effect and ±100 for the full control effect
In short: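 GLuc-SERCaMP-expressing SH-SY5Y cells, pretreated 16 h with compound, are challenged with thapsigargin to empty ER calcium stores; after 4 h, coelenterazine is added directly to the medium and luminescence is imaged.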

[8] = biological target: Mitogen-activated protein kinase 10 (Mus musculus) (UniProt Q61831); assay: JNK3 AlphaScreen Assay (AID 530; active = well fitted curve in either direction with a large enough effect, not every such curve was filed as active;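 also: kinase came from lysate of stimulated human HepG2 cells; signal reports phosphorylation of biotinylated GST-cJun 1-79 at Ser73 with 10 µM ATP; % is scaled to controls: 0 for no effect and ±100 for the full control effect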); conditions: JNK3 lysate, c-Jun phosphorylation; series mostly up to 57.1 µM
In short: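 Pre-activated (IL-1β/TNFα) JNK3 in HepG2 lysates phosphorylates biotin-GST-cJun(1-79), 10 uM ATP; anti-phospho-cJun(Ser73) AlphaScreen read at room temperature, pH 7.6 Tris buffer. Compounds pre-incubated 15 min as titrations.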

[9] = biological target: Cytochrome P450 2C19 (Homo sapiens) (UniProt P33261); assay: qHTS Assay for Inhibitors and Substrates of Cytochrome P450 2C19 (AID 899); conditions: recombinant CYP2C19, luciferin-H EGE luminescence; series mostly up to 57.1 µM; also: nearly all actives have a fitted effect of over 60% in size; also: potency is read from the fitted curve at half-maximal effect
Sequence of Cytochrome P450 2C19 (Homo sapiens) (P33261 whole entry, looked up): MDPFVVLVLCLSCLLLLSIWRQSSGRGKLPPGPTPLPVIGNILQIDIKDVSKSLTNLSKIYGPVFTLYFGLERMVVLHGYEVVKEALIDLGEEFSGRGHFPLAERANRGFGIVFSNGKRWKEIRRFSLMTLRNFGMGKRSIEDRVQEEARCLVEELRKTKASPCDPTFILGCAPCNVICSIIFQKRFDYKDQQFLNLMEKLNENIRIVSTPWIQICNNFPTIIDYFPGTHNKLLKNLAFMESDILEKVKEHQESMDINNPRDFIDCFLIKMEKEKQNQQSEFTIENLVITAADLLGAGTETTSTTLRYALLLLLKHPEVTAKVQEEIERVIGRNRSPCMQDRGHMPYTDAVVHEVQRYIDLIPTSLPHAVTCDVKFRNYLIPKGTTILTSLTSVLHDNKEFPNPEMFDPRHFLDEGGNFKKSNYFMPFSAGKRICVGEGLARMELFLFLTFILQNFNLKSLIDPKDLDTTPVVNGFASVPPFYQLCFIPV
In short: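 5 nM human CYP2C19 with 10uM Luciferin-H EGE (at KM) in 50mM KPO4, compound preincubated 10 min at 37C, then NADPH regeneration for 60 min at 37C. Luciferin read by luminescence after detection reagent; normalized to 57uM ketoconazole as full inhibition.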

[10] = biological target: Cytochrome P450 3A4 (Homo sapiens) (UniProt P08684); assay: qHTS Assay for Inhibitors and Substrates of Cytochrome P450 3A4 (AID 884); conditions: recombinant CYP3A4, Luciferin-PPXE luminescence; series mostly up to 57.1 µM; also: % is scaled to controls: 0 for no effect and ±100 for the full control effect; nearly all actives have a fitted effect of over 50% in size
Sequence of Cytochrome P450 3A4 (Homo sapiens) (P08684 whole entry, looked up): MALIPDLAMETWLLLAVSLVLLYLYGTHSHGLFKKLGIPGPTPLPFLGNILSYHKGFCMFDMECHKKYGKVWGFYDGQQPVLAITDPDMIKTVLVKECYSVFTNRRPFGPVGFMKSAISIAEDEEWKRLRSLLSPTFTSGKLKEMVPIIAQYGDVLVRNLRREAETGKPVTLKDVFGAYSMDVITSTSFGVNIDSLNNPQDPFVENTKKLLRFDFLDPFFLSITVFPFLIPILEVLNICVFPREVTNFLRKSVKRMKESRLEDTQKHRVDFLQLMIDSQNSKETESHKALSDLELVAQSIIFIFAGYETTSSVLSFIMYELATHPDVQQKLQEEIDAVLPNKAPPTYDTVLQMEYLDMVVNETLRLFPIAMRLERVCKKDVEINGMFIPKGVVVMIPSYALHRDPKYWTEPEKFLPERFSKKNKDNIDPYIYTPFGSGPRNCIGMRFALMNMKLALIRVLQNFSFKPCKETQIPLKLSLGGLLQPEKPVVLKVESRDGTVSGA
In short: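 20 nM human CYP3A4 with 25 uM Luciferin-PPXE (at KM) in 200 mM KPO4, preincubated 10 min with compound; NADPH regeneration started a 60 min RT reaction. Luciferin detected by luminescence, normalized to 57 uM ketoconazole as full inhibition.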

[11] = biological target: 3',5'-cyclic-AMP phosphodiesterase 4B (Homo sapiens) (UniProt Q07343); assay: qHTS Assay for Inhibitors of PDE-IV (AID 607; active = well fitted activation curve with a large enough effect in the main read-out, with a control signal flat, not every such curve was filed as active; also: % of control where 0% means no effect); conditions: HEK293 ACTOne CNG channel cells, membrane potential fluorescence; series mostly up to 22.9 µM
Sequence of 3',5'-cyclic-AMP phosphodiesterase 4B (Homo sapiens) (Q07343 whole entry, looked up): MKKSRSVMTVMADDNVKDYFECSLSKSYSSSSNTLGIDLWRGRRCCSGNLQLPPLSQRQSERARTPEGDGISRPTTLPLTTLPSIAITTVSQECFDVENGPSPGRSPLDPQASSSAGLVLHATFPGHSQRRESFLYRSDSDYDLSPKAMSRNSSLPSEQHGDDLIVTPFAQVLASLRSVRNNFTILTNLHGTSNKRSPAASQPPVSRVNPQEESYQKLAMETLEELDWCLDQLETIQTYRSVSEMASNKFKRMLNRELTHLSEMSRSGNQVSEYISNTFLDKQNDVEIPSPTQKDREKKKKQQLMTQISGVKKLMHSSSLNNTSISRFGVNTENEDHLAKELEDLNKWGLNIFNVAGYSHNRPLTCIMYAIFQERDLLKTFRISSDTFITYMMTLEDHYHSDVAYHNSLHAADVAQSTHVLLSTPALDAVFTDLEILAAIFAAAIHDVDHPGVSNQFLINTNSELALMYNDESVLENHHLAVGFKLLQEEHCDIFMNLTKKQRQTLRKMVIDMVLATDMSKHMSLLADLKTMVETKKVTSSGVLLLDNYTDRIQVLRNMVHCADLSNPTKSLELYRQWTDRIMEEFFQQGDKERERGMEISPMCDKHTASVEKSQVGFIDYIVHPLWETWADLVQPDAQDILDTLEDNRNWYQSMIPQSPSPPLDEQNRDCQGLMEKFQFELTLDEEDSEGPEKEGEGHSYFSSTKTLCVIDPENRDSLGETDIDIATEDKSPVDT
In short: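 ACTOne HEK293 cells carry a modified cAMP-gated CNG channel and express endogenous PDE4; plated 1000 cells/well, compounds up to 22.9 uM final. Membrane-potential dye fluorescence (ex 535/em 590) was read; parental cells received 10 uM forskolin + 100 uM RO 20-1724.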

[12] = biological target: Cytochrome P450 3A4 (Homo sapiens) (UniProt P08684); assay: qHTS Assay for Activators of Cytochrome P450 3A4 (AID 885); conditions: recombinant CYP3A4, Luciferin-PPXE luminescence, 60 min; series mostly up to 57.1 µM; also: nearly all actives have a fitted effect of over 65% in size
In short: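 20nM CYP3A4 + 25uM Luciferin-PPXE (=KM), 200mM KPO4; cpd 10 min RT; NADPH regen, 60 min RT; stop w/ detection buffer, 20 min; luminescence. Normalized to 57 uM ketoconazole.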

[13] = measured here: cell count channel max response
[14] = measured here: lipid channel max response

Nc1nc2c(nc(Br)n2[C@@H]2O[C@H]3COP(=O)(O)O[C@H]3[C@@H]2O)c(=O)[nH]1
-4.09%: max response [3, 13]
inactive: Potency [1] > 46 µM | Potency [2] > 46 µM | activity change, negative = inhibition [3] -3.52% | Potency [4] | Potency [5] | Potency [6] | Potency [7]
-7.98%: max response [3, 14]

O=C(O)[C@H]1CN[C@H](C(=O)O)C1
-9.77%: max response [3, 13]
-9.55%: max response [3, 14]
inactive: Potency [1] > 46 µM | Potency [2] > 46 µM | Potency [8] | Potency [9] | activity change, negative = inhibition [3] 1.7% | Potency [4] | Potency [5] | Potency [6] | Potency [7]

CC(C)=CCC/C(C)=C/CC/C(C)=C/CC/C(C)=C/CO
21.5%: max response [3, 14]
inactive: Potency [10] | activity change, negative = inhibition [3] 7.37% | Potency [4] | Potency [6] | Potency [7]
9.56%: max response [3, 13]

COC(=O)[C@H]1[C@@H]2C[C@H]3c4[nH]c5ccccc5c4CCN3C[C@@H]2CC[C@@H]1O
-3.24%: max response [3, 13]
4.05%: max response [3, 14]
inactive: Potency [8] | Potency [11] | activity change, negative = inhibition [3] 4.47% | Potency [4] | Potency [5] | Potency [6] | Potency [7]

CCNC(=O)[C@H]1O[C@H](n2cnc3c(N)nc(NCCc4ccc(CCC(=O)O)cc4)nc32)[C@@H](O)[C@@H]1O
inactive: Potency [1] > 46 µM | Potency [2] > 46 µM | Potency [11] | activity change, negative = inhibition [3] -4.61% | Potency [4] | Potency [5] | Potency [6] | Potency [7]
-19.8%: max response [3, 14]
-14.7%: max response [3, 13]

NC1(C(=O)O)C[C@@H](C(=O)O)[C@H](C(=O)O)C1
18.3% and 11.3%: max response [3, 14]
active: Potency [9] 7.94 µM
8.99% and 4.7%: max response [3, 13]
inactive: Potency [1] > 46 µM | Potency [2] > 46 µM | Potency [8] | Potency [11] | activity change, negative = inhibition [3] 7.04% and 6.44% | Potency [4] | Potency [5] | Potency [6] | Potency [7]

CC(C)C[C@H](NC(=O)N1CCCCCC1)C(=O)N[C@H](Cc1cn(C)c2ccccc12)C(=O)N[C@H](Cc1ccccn1)C(=O)O
inactive: Potency [1] > 46 µM | Potency [2] > 46 µM | Potency [8] | Potency [11] | Potency [12] | activity change, negative = inhibition [3] -4.14% | Potency [4] | Potency [5] | Potency [6] | Potency [7]
9.02%: max response [3, 14]
14.7%: max response [3, 13]

N[C@]1(C(=O)O)CCc2cc(P(=O)(O)O)ccc21
-8.48%: max response [3, 14]
-7.84%: max response [3, 13]
inactive: Potency [1] > 46 µM | Potency [2] > 46 µM | Potency [8] | Potency [11] | activity change, negative = inhibition [3] -2.38% | Potency [4] | Potency [5] | Potency [6] | Potency [7]
